Source: PubChem BioAssay
Hits are enriched below; roughly 4.2% of the tested compounds scored in any of these assays.
CHOP inhibitor: blocks CHOP induction under ER stress; CHO-K1 CHOP-promoter luciferase, tunicamycin-induced, 15-18 h; inhibition, % at 10 µM; AID 2732; 3.8% of 220,000 active;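 active means compounds that reduced the stress-induced luciferase reporter signal by more than about 70% of percent inhibition, limit read from the data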;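 further: 0% = tunicamycin plus vehicle and 100% = wells without tunicamycin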
S1P4 agonist: human S1P4 receptor agonism | S1P4-expressing cell line, agonist reporter assay | activation, % at 4.98 µM | 0.35% of 220,000 active; in the data active means activation above about 11%;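 further: 0% = DMSO vehicle and 100% = reference agonist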
Target sequence (O95977 whole entry, looked up): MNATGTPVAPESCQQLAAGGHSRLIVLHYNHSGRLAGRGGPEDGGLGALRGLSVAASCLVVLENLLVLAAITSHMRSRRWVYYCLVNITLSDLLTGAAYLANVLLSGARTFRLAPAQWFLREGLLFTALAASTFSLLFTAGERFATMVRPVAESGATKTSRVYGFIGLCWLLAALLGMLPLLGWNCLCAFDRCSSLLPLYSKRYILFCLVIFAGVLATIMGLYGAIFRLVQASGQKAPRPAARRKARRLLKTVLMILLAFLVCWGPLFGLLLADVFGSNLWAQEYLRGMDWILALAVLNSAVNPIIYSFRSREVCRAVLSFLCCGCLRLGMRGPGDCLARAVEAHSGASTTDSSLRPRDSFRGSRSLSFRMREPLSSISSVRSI
S1P4 antag: blocks the human S1P4 receptor. O95977. S1P4-expressing cells, antagonist mode, reporter read-out. inhibition, % at 4.98 µM. 0.26% of 220,000 active. AID 1510; in the data active means inhibition above about 29%;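 further: 0% = wells stimulated with agonist and 100% = vehicle wells without agonist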
Hsp70 act: transcriptional activators of Hsp70 | HeLa Hsp70 promoter luciferase reporter, luminescence; scaled: vehicle 0, proteasome-inhibitor control 100% | activation, % at 10 µM | 0.04% of 200,000 active | AID 1203;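 active means activation above the mean across all tested compounds plus 3 SD, cutoff set per campaign, cut at about 5.5% in these data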;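 further: 100% = MG132 at 30 µM as the positive control and 0% = DMSO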
Numbers without * were called inactive.

What do the screens show for `Cc1ccc2nc(/C(C#N)=C\c3cc(O)ccc3[N+](=O)[O-])[nH]c2c1`?
CHOP inhibitor: -16.2; S1P4 agonist: 0.0; S1P4 antag: 4.0; Hsp70 act: -0.6

How did Cc1cc([N+](=O)[O-])nn1CCCC(=O)Nc1cc(Oc2ccccc2)cc([N+](=O)[O-])c1 do in these assays?
CHOP inhibitor: 73.7*; S1P4 agonist: -0.4; S1P4 antag: -20.2; Hsp70 act: 0.1

What do the screens show for `CCn1c(N2CCN(S(=O)(=O)c3ccc(Cl)cc3)CC2)nc2ccccc21`?
CHOP inhibitor: 36.2; S1P4 agonist: -2.8; S1P4 antag: 8.2; Hsp70 act: -0.4

How did NNC(=O)CN1C(c2ccc(Br)cc2)=Nc2ccc(Br)cc2C1c1ccccc1 (stereo unspecified) do in these assays?
CHOP inhibitor: 20.8; S1P4 agonist: -1.6; S1P4 antag: 3.4; Hsp70 act: -0.1

Results for O=C(Cc1cccs1)Nc1ccccc1NC(=O)Cc1cccs1 ?
CHOP inhibitor: 17.0; S1P4 agonist: -1.8; S1P4 antag: -11.1; Hsp70 act: 1.1

Results for Cc1ccc(OCC(=O)Nc2ccc3c4c(cccc24)CC3)c(C)c1 ?
CHOP inhibitor: 81.7*; S1P4 agonist: 0.3; S1P4 antag: -16.6; Hsp70 act: -0.2

How did COCCn1c(SCC(=O)Nc2ccccc2C)nc2c(oc3ccccc32)c1=O do in these assays?
CHOP inhibitor: 79.2*; S1P4 agonist: 1.7; S1P4 antag: -17.5; Hsp70 act: -0.3

How did CN1CCc2cccc3c2C1Cc1ccc(O)c(O)c1-3 (stereo unspecified) do in these assays?
CHOP inhibitor: 73.5*

How did Cc1cc(NC(=O)c2ccc(S(=O)(=O)N3CCOCC3)cc2)no1 do in these assays?
CHOP inhibitor: 11.9; S1P4 agonist: -1.6; S1P4 antag: 3.1; Hsp70 act: 0.3

Results for COc1cc(/C=C/c2cc(OC(C)=O)c3ccccc3n2)c(OC(C)=O)c([N+](=O)[O-])c1 ?
CHOP inhibitor: 86.7*; S1P4 agonist: -2.7; S1P4 antag: -8.6; Hsp70 act: -0.1

What do the screens show for `CN(C(=O)/C(N=Nc1cccc(C(F)(F)F)c1)=C(\O)C(F)(F)F)c1ccccc1`?
CHOP inhibitor: 73.0*; S1P4 agonist: -1.8; S1P4 antag: 6.4; Hsp70 act: 0.0

How did CC(C)CN(CC(C)C)C(=O)COc1ccccc1C(N)=O do in these assays?
CHOP inhibitor: -0.7; S1P4 agonist: -1.4; S1P4 antag: -13.7; Hsp70 act: -0.2

How did O=S(=O)(Nc1ccc(N=Nc2ccc(O)c3ccccc23)cc1)c1ccccc1 do in these assays?
CHOP inhibitor: 89.2*; S1P4 agonist: -1.8; S1P4 antag: -7.9; Hsp70 act: -0.3

How did CCOC(=O)c1sc(NC(=O)Nc2ccccc2)cc1C do in these assays?
CHOP inhibitor: 27.0; S1P4 agonist: -0.3; S1P4 antag: 3.1; Hsp70 act: 0.0

What do the screens show for `CCOC(=O)c1c(C)[nH]c(C(=O)OCC(=O)Nc2cc(C)ccc2OC)c1C`?
CHOP inhibitor: 14.0; S1P4 agonist: 1.1; S1P4 antag: -18.7; Hsp70 act: -0.1

How did S=C(Nc1ccccc1)Nc1nc2ccccc2n1CCOc1ccc(Cl)cc1 do in these assays?
CHOP inhibitor: -31.9; S1P4 agonist: -1.0; S1P4 antag: -14.7; Hsp70 act: -0.4

How did CC(/C=N/NC(=O)NC1CCCCC1)=C\c1ccccc1 do in these assays?
CHOP inhibitor: 85.8*; S1P4 agonist: -2.0; S1P4 antag: -8.3; Hsp70 act: 0.2

How did CCc1ccccc1NC(=O)Nc1ccc(F)cc1F do in these assays?
CHOP inhibitor: 5.8; S1P4 agonist: 1.2; S1P4 antag: 1.7; Hsp70 act: -0.1

What do the screens show for `COc1ccc2nc(NC(=O)Nc3cccc4ccccc34)sc2c1`?
CHOP inhibitor: 87.9*; S1P4 agonist: 0.7; S1P4 antag: 3.3; Hsp70 act: -0.1

What do the screens show for `O=C(NC(Nc1ncc(S(=O)(=O)c2ccc([N+](=O)[O-])cc2)s1)(C(F)(F)F)C(F)(F)F)c1ccc(Cl)cc1`?
CHOP inhibitor: 88.1*; S1P4 agonist: -0.2; S1P4 antag: 25.5; Hsp70 act: -0.4

Results for COc1ccccc1Nc1nc(NCc2ccco2)c2ccccc2n1 ?
CHOP inhibitor: 11.9; S1P4 agonist: -1.7; S1P4 antag: -4.6

How did CCCCN(CC)c1nc(N)c2c(N)nc(OCC)cc2c1C#N do in these assays?
CHOP inhibitor: 94.7*; S1P4 agonist: -3.0; S1P4 antag: -20.1; Hsp70 act: 0.3

What do the screens show for `O=C1CCCCC1C(Nc1ccc(Br)cc1)c1ccccc1` (stereo unspecified)?
CHOP inhibitor: 79.8*; S1P4 agonist: 1.5; S1P4 antag: -3.5; Hsp70 act: -0.3

How did CCOC(=O)C1CCN(c2ncnc3c2c(-c2ccccc2)cn3-c2ccccc2)CC1 do in these assays?
CHOP inhibitor: 38.2; S1P4 agonist: -1.0; S1P4 antag: 5.2; Hsp70 act: -0.2

What do the screens show for `Nc1nc(Br)c2c(F)cccc2c1-c1ccc(F)cc1`?
CHOP inhibitor: 74.3*; S1P4 agonist: -0.5; S1P4 antag: -8.8; Hsp70 act: -0.2

Results for CCN(CC)c1ccc(NC(=O)Cn2cc3c(n2)CCC(C)C3)c(C)c1 (stereo unspecified) ?
CHOP inhibitor: 78.9*; S1P4 agonist: 0.7; S1P4 antag: -6.0; Hsp70 act: -0.3

How did CCCCCn1c(SCCCC)nc2c1c(=O)[nH]c(=O)n2C do in these assays?
CHOP inhibitor: 68.7; S1P4 agonist: -1.0; S1P4 antag: -22.5; Hsp70 act: -0.3

Results for CC(=O)C1=C(O)C(=O)N(c2cc(C(C)(C)C)on2)C1c1ccc(C(C)C)cc1 (stereo unspecified) ?
CHOP inhibitor: 72.5*; S1P4 agonist: 0.5; S1P4 antag: -16.4; Hsp70 act: -0.5

Results for Cn1nccc1C(=O)NC(=S)Nc1sc2c(c1C#N)CCCCC2 ?
CHOP inhibitor: 91.2*; S1P4 agonist: 0.6; S1P4 antag: -8.8; Hsp70 act: -0.2

What do the screens show for `CC(C)(C)c1cc2nc(N)nc(N)n2n1`?
CHOP inhibitor: -1.9; S1P4 agonist: -0.1; S1P4 antag: 15.4

What do the screens show for `Cc1ccccc1-c1n[nH]c(=S)o1`?
CHOP inhibitor: 23.3; S1P4 agonist: -1.1; S1P4 antag: -10.5; Hsp70 act: 0.1

How did COc1ccc(C(CNC(=O)COc2ccccc2OC)N(C)C)cc1OC (stereo unspecified) do in these assays?
CHOP inhibitor: -2.7; S1P4 agonist: -0.3; S1P4 antag: 0.8; Hsp70 act: -0.3

What do the screens show for `O=C(Oc1cccc2c(O)cccc12)c1ccccc1`?
CHOP inhibitor: 106.1*; S1P4 agonist: -3.4; S1P4 antag: 6.4; Hsp70 act: -0.1

How did Clc1ccc(CN2C3=NCCN3c3ccccc32)cc1 do in these assays?
CHOP inhibitor: 71.5*; S1P4 agonist: 3.2; S1P4 antag: -5.7; Hsp70 act: -0.3

How did COC(=O)Cc1cc(OC)c(OC)cc1Cc1cc(OC)c(OC)cc1CC(=O)OC do in these assays?
CHOP inhibitor: 8.2; S1P4 agonist: -1.3; S1P4 antag: -2.4; Hsp70 act: -0.2

What do the screens show for `O=C(Cn1cnc2c(cnn2-c2ccccc2)c1=O)OCc1ccccc1`?
CHOP inhibitor: 27.4; S1P4 agonist: -1.5; S1P4 antag: -14.8; Hsp70 act: -0.3
